Bioassay records deposited in PubChem by several laboratories.
This is a sample that favours compounds with a hit; in the whole collection about 3% have one here.
BioA inh – M. tuberculosis BioA enzyme inhibitors, primary screen, biochemical, plate reader, single point, HTS; purified M. tuberculosis BioA enzyme; inhibition, % at 9.99 µM; actives 0.096% (n = 360,000); 7,8-diaminopelargonic acid synthase BioA (Mycobacterium tuberculosis); in the data active means inhibition above about 40%
GDH-TPI counter-1 – GDH-TPI coupling enzyme inhibitors, primary screen, artefact control for M. tuberculosis FBA inhibitor project, biochemical, absorbance, full deck | GDH-TPI coupled enzyme counterscreen, NADH absorbance | inhibition, % at 4.8 µM | actives 1.2% (n = 360,000); in the data active means inhibition above about 30%;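 further: 0% = DMSO wells and 100% = wells lacking the enzyme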
FBA Mtb inh – Mtb FBA enzyme inhibitors, primary screen, biochemical, fluorescence, strain H37Rv; Fructose-bisphosphate aldolase (Mycobacterium tuberculosis (strain ATCC 25618 / H37Rv)), …; purified M. tuberculosis FBA, fluorescence read-out; inhibition, % at 1 µM; actives 2.3% (n = 360,000); AID 588726, 2011;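 further: 0% = vehicle and 100% = reference inhibitor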
Target sequence (P9WQA3 whole entry, looked up): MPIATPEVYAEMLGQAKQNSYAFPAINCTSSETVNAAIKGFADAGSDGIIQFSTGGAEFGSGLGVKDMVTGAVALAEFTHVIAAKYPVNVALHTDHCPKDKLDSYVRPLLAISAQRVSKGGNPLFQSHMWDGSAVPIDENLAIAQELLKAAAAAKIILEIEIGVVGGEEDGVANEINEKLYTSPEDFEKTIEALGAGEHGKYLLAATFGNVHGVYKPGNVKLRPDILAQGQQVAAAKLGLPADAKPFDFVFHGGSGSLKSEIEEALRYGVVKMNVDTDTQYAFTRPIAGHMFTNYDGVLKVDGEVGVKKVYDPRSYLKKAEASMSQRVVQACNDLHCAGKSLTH
BH1578 lux ind – inducers of Vibrio cholerae quorum light production without autoinducers, primary screen, BH1578 luxS cqsA deficient, single point; V. cholerae BH1578 lux reporter, luminescence, 6 h; activation, % at 18.7 µM; actives 0.16% (n = 350,000); AID 588436, 2011; in the data active means activation mostly above about 9.7%, no sharp cut-off
Mtb FBA confirm – M. tuberculosis aldolase blockers, biochemical, fluorescence, strain H37Rv, confirmation; inhibition, % at 1 µM; purified M. tuberculosis FBA, fluorescence read-out; shares compounds with FBA Mtb inh; actives 78% (n = 5,600);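 further: 0% = vehicle wells and 100% = reference inhibitor wells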
GDH-TPI counter-2 – GDH-TPI coupling enzyme inhibitors, artefact control for M. tuberculosis FBA inhibitor project, biochemical, fluorescence, high throughput; AID 652141, 2013; actives 81% (n = 5,600); shares compounds with FBA Mtb inh; GDH-TPI coupled enzyme counterscreen; inhibition, % at 1 µM; in the data active means inhibition above about 10%
Starred values were filed as active, the others as inactive; i = inactive; x = not tested or not shown; + = active, no number. Unless noted, no stated cut-off is given here; in the data, active means inhibition above about 27%; inactive means the rest.

SMILES	BioA inh	GDH-TPI counter-1	FBA Mtb inh	BH1578 lux ind	Mtb FBA confirm	GDH-TPI counter-2
C[C@@H]1CN([C@H](C)CO)C(=O)c2cc(NC(=O)CCCN(C)C)ccc2O[C@@H]1CN(C)S(=O)(=O)c1cn(C)cn1	-1.8	x	x	x	x	x
Cc1cc2nn(-c3ccccc3)nc2cc1NC(=O)c1cccs1	x	28.2	-2.7	1.6	x	x
O=C(Nc1ccccc1)c1ccc(CN2CCc3ccccc3C2)cc1	x	4.1	-0.4	-0.3	x	x
Cc1cc(=O)oc2cc(NC(=O)c3ccnn3C)ccc12	-1.5	8.8	31.9*	i	+	+
COCC#Cc1cnc2c(c1)C(=O)N([C@@H](C)CO)C[C@@H](C)[C@H](CN(C)C(=O)c1ccc3c(c1)OCO3)O2	2.2	x	x	x	x	x
COc1ccccc1CNC(=O)c1ccccc1N	-2.3	-8.3	53.8*	-0.2	59.6*	51.1*
Cc1cccc(-c2nc(C#N)c(NCC3CCCO3)o2)c1 (stereo unspecified)	-0.9	-8.4	33.9*	-1.1	108.5*	87.6*
C[C@H](CO)N1C[C@H](C)[C@@H](CN(C)C(=O)NC2CCCCC2)Oc2ccc(NC(=O)CCC(F)(F)F)cc2C1=O	-2.4	-1.3	75.8*	4.9	1.9	-0.1
O=C(COc1ccc(F)cc1)Nc1nnc(-c2ccncc2)s1	-1.4	24.8	46.9*	7.1	90.0*	66.0*
COc1ccc2[nH]c(C(=O)O)c(CCC(=O)O)c2c1	-0.5	-0.6	41.5*	-0.2	77.9*	59.0*
CCC(=O)N1C[C@@H](O)COC[C@@H]2O[C@H](CC(=O)NCc3ccccc3Cl)CC[C@H]21	0.2	x	x	x	x	x
CN(C)c1ccc(NC(=O)Cc2ccccc2)c2ccccc12	-2.9	5.7	29.0*	0.0	38.7*	33.8*
C/C(=N\NC(=O)c1ccc2c(c1)OCO2)c1cccnc1	0.5	4.6	-3.7	i	x	x
N#Cc1c(N(CCO)CCO)nc(N)c2c(N)nc3c(c12)CC(=O)N3CC1CCCO1 (stereo unspecified)	x	20.2	36.7*	-0.1	171.3*	151.9*
Cc1ccccc1-c1nc(NC(C)C)nc2ccsc12	1.0	21.7	64.3*	-0.6	+	+
Nc1c(C(=O)NCc2ccc(F)cc2)c2nc3ccccc3nc2n1CCCN1CCOCC1	-0.3	10.8	47.9*	i	+	+
O=C(O)c1cc(S(=O)(=O)O)cc(Nc2c3ccccc3nc3ccccc23)c1O	-1.0	-2.5	43.2*	0.6	40.5*	33.9*
O=c1oc2ccccc2c2[nH]ccc12	1.1	2.5	-2.8	-0.2	x	x
Cc1noc(C)c1NC(=O)Nc1ccc2c(c1)C(=O)N([C@H](C)CO)C[C@@H](C)[C@H](CN(C)Cc1ccc(C(=O)O)cc1)O2	0.6	x	x	x	x	x
Cc1cn(C2CCCCC2)c(=O)n(-c2ccccc2)c1=O	x	0.9	37.5*	i	+	176.6*
Cc1ccc(CNC(=O)CN(C(=O)C2(C)CC(=O)N=C3C=CC=CN32)c2cc(C)ccc2C)cc1 (stereo unspecified)	-0.9	21.6	90.6*	-0.2	+	+
CCOCCCNC(=O)c1oc2ccc3c(c2c1C)C(O)CC(C)(C)O3 (stereo unspecified)	0.7	20.7	33.4*	1.3	34.5*	24.9*
CCCCN(CCCC)c1ccc(C(=O)c2ccccc2C(=O)O)c(O)c1	7.0	30.1	-2.3	i	x	x
COc1ccc2oc(C(=O)OCC(=O)N3CCCCC3C)c(C)c2c1 (stereo unspecified)	0.0	1.4	63.2*	i	195.3*	169.4*
N#Cc1ccc(-c2csc(NC(=O)C3CC3)n2)cc1	-1.9	4.7	50.2*	-0.3	91.1*	70.8*
SMILES	BioA inh	GDH-TPI counter-1	FBA Mtb inh	BH1578 lux ind	Mtb FBA confirm	GDH-TPI counter-2
COc1cccc(NC(=O)Nc2ccc3c(c2)C(=O)N(C)[C@H]2CC[C@H](CC(=O)NCCc4ccccc4)O[C@@H]2CO3)c1	-0.5	x	x	x	x	x
O=C(NCc1ccc(F)c(F)c1)C1Cc2c(-c3ccc4c(c3)OCO4)ccnc2O1 (stereo unspecified)	2.9	-1.8	49.3*	i	176.8*	135.6*
O=C(C[C@@H]1CC[C@H]2[C@@H](COC[C@@H](O)CN2S(=O)(=O)c2cccc(F)c2)O1)Nc1ccccc1	0.2	x	x	x	x	x
Oc1[nH]c2ccccc2c1C1=NCCCC1	0.1	26.7	-0.2	i	x	x
CCn1c(=O)c2cc(C(=O)NCCN(C)C)sc2c2ccccc21	2.0	15.6	62.2*	i	105.1*	89.5*
COc1cccc(C(=O)Nc2ccc(-c3nnc(-c4ccco4)o3)cc2)c1	0.5	15.5	1.0	-1.0	x	x
COc1ccc(-c2nnn(CC#N)n2)cc1OC	-0.6	-7.1	0.2	i	x	x
Cc1cc(NCCN2CCOCC2)n2c(nc3ccccc32)c1C#N	-0.4	6.2	57.6*	i	104.4*	81.2*
Nc1ccc(-c2nc3cc(N)ccc3s2)cc1	-4.4	15.2	17.7	-0.1	x	x
CCOC(=O)c1cc2c(s1)-c1c(C)cccc1OC2	0.1	16.8	82.2*	-0.3	13.8	17.3*
CCCN(C)C[C@H]1Oc2ncc(C#Cc3ccccc3OC)cc2C(=O)N([C@H](C)CO)C[C@H]1C	0.6	x	x	x	x	x
COc1ccc(S(=O)(=O)Nc2nc3c(s2)CCCC3)cc1	x	2.2	56.2*	0.5	86.5*	67.6*
CO[C@H]1CN(C)C(=O)c2cc(NC(C)=O)ccc2OC[C@@H](C)N(Cc2ccc(F)cc2)C[C@@H]1C	-0.3	x	x	x	x	x
C[C@H](CO)N1C[C@H](C)[C@H](CN(C)S(=O)(=O)c2ccc(Cl)cc2)OCCCC[C@H](C)Oc2ccc(NC(=O)Nc3ccc4c(c3)OCO4)cc2C1=O	-3.9	x	x	x	x	x
CCCNC(=O)c1oc2ccc3c(c2c1C)C(O)CC(C)(C)O3 (stereo unspecified)	-1.4	6.0	49.0*	-0.9	2.9	0.3
C[C@@H]1CN([C@@H](C)CO)C(=O)c2cc(C#CC3CCCCC3)cnc2O[C@H]1CN(C)Cc1ccncc1	2.6	x	x	x	x	x
CO[C@H]1CN(C)C(=O)c2cc(NC(=O)NC(C)C)ccc2OC[C@@H](C)N(Cc2ccccn2)C[C@H]1C	0.1	x	x	x	x	x
Cc1noc(C)c1NC(=O)Nc1cccc2c1O[C@H](CN(C)CC1CCCCC1)[C@@H](C)CN([C@H](C)CO)C2=O	1.7	x	x	x	x	x
C[C@@H]1CN([C@@H](C)CO)C(=O)c2cc(C3=CCCC3)cnc2O[C@@H]1CN(C)C(=O)c1ccc2c(c1)OCO2	0.1	x	x	x	x	x
CCOc1ccc(/C=C2\SC(N3CCc4ccccc4C3)=NC2=O)cc1	x	12.6	0.5	0.0	x	x
